Reference: the supplement of paper PMC10849652
About 8,800 targets were measured; listed, in parts, are those with a hit and a random draw of the rest. About 0.5% of all pairs of compound and target were hits.

How the values were obtained:
Assay in all cases: log2 fold change, soluble protein after heating vs DMSO (PISA); higher = thermal stabilisation; K562 lysate, 10 uM; active = over 0.2 and 3.5 SD of the protein, either way, in both replicates (recomputed)
[1] = compound: CCCS(=O)(=O)Nc1ccc(F)c(C(=O)c2c[nH]c3ncc(-c4ccc(Cl)cc4)cc23)c1F [vemurafenib]
Summary of the method: (§1)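 Following dounce homogenisation of K562 pellets in PBS pH 7.4 with 1 mM MgCl2, crude extract at 1 mg/mL protein was incubated for 30 min with 10 μM compound. Aliquots were then heated for 3 min over 48°C-58°C and pooled, NP-40 was added to 0.5% at 4°C, and soluble protein was recovered as the supernatant at 21,000xg for 90 min. Channel-sum-equalised TMTpro 16plex LC-MS/MS quantified this protein. Each value, from duplicates, is a log-two fold change in thermal stability relative to solvent controls.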

[2] = compound: CCCS(=O)(=O)Nc1ccc(F)c(C(=O)c2c[nH]c3ncc(Cl)cc23)c1F
Summary of the method: as §1

[3] = compound: CCN(CCCOc1ccc2c(Nc3cc(CC(=O)Nc4cccc(F)c4)[nH]n3)ncnc2c1)CCOP(=O)(O)O [barasertib]
Summary of the method: as §1

[4] = compound: CC[C@@H]1C(=O)N(C)c2cnc(Nc3ccc(C(=O)NC4CCN(C)CC4)cc3OC)nc2N1C1CCCC1
Summary of the method: as §1

[5] = compound: CC[C@@H]1C(=O)N(C)c2cnc(Nc3ccc(C(=O)N[C@H]4CC[C@H](N5CCN(CC6CC6)CC5)CC4)cc3OC)nc2N1C(C)C [volasertib]
Summary of the method: as §1

[6] = compound: CCn1c(C(=O)N(C2CC2)C2CC2)cc2c3c(ncn3C)c(Nc3cc(C)n(C)n3)nc21
Summary of the method: as §1

[7] = compound: CCn1cc(-c2ccnc3[nH]c(-c4cccc(CN(C)C)c4)cc23)c(-c2ccc(NC(=O)N(C)C)cc2)n1
Summary of the method: as §1

[8] = compound: CN1CCC(CNc2ccc3ncc(-c4cccc(OC(F)(F)F)c4)n3n2)CC1
Summary of the method: as §1

[9] = compound: CN1CCN(CCOc2cc(OC3CCOCC3)c3c(Nc4c(Cl)ccc5c4OCO5)ncnc3c2)CC1 [saracatinib]
Summary of the method: as §1

[10] = compound: CN1CCN(c2nc(C3=C(c4c[nH]c5ccccc45)C(=O)NC3=O)c3ccccc3n2)CC1 [sotrastaurin]
Summary of the method: as §1

Measured: log2 fold change

RBM42 (UniProt Q9BTD8)
inactive: [1] -0.029 | [2] 0.027 | [3] -0.037 | [4] 0.076 | [5] -0.014 | [6] -0.006 | [7] 0.004 | [8] -0.002 | [9] 0.039 | [10] -0.009

RFC2 (UniProt P35250)
inactive: [1] -0.043 | [2] 0.007 | [3] 0.038 | [4] -0.095 | [5] -0.09 | [6] 0.024 | [7] -0.068 | [8] 0.023 | [9] -0.005 | [10] 0.03

RPS26P11 (UniProt Q5JNZ5)
inactive: [1] 0.012 | [2] -0.01 | [3] -0.03 | [4] 0.041 | [5] 0.017 | [6] 0.02 | [8] 0.224 | [9] 0.009 | [10] 0.05
active: [7] -0.688

RETREG2 (UniProt Q8NC44)
inactive: [1] 0.037 | [2] -0.036 | [3] 0.033 | [4] -0.009 | [5] 0.09 | [6] -0.086 | [7] -0.261 | [8] 0.014 | [10] 0.112

SASS6 (UniProt Q6UVJ0)
inactive: [1] 0.042 | [2] -0.024 | [3] -0.016 | [4] 0.039 | [5] -0.024 | [6] 0.024 | [7] 0.154 | [8] -0.047 | [9] 0.059 | [10] -0.02

RAD50 isoform 2 (UniProt Q92878)
inactive: [1] 0.004 | [2] 0.013 | [3] 0.025 | [4] -0.011 | [5] -0.047 | [6] 0.039 | [7] -0.024 | [8] -0.024 | [9] 0 | [10] 0.036

RPL8 (UniProt P62917)
inactive: [1] -0.055 | [2] 0.013 | [3] -0.042 | [4] -0.09 | [5] -0.012 | [6] 0.021 | [7] 0.208 | [8] -0.014 | [9] -0.009 | [10] -0.038

SERPINI1 (UniProt Q99574)
inactive: [1] 0.027 | [2] 0.008 | [3] -0.006 | [4] 0.024 | [5] -0.001 | [6] 0.03 | [7] 0.001 | [8] 0.069 | [9] 0 | [10] 0.016

RBBP7 (UniProt Q16576)
Sequence of UniProt Q16576 (Q16576 whole entry, looked up): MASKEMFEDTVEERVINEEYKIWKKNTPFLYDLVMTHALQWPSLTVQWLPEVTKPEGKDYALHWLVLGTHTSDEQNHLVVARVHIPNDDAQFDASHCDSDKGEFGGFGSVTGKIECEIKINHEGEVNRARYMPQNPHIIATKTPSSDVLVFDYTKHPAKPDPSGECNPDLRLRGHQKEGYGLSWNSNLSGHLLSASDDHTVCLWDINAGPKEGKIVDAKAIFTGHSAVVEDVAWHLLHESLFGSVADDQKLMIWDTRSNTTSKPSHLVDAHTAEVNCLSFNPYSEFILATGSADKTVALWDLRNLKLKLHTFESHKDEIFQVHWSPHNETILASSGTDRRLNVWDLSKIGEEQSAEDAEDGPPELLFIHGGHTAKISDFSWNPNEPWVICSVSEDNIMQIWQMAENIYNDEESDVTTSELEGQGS
inactive: [1] 0.044 | [2] -0.021 | [3] -0.072 | [4] -0.017 | [5] -0.004 | [6] -0.002 | [9] 0.021 | [10] 0.043

RBM8A (UniProt Q9Y5S9)
inactive: [1] -0.086 | [2] -0.045 | [3] 0.027 | [4] -0.091 | [5] -0.016 | [6] 0.047 | [7] 0.35 | [8] -0.198 | [9] -0.043 | [10] 0.047

SCAF1 (UniProt Q9H7N4)
inactive: [1] 0.027 | [2] 0.093 | [3] 0.079 | [4] 0.089 | [5] -0.114 | [6] 0.05 | [7] -0.041 | [8] 0.008 | [9] 0.009 | [10] -0.029

RAPGEF4 (UniProt Q8WZA2)
inactive: [1] 0.157 | [2] 0.077 | [3] 0.022 | [4] 0.174 | [5] 0.049 | [6] -0.259 | [8] 0.391 | [9] 0.037 | [10] 0.001
active: [7] -0.887

RUFY2 isoform 1 (UniProt Q8WXA3)
inactive: [1] 0.01 | [3] -0.206 | [4] 0.038 | [6] -0.026 | [7] -0.009 | [8] -0.178 | [10] 0.001

RNF149 (UniProt Q8NC42)
inactive: [1] -0.026 | [2] -0.15 | [3] 0.026 | [5] -0.063 | [6] -0.162 | [7] 0.343 | [8] 0.02 | [9] 0.021 | [10] -0.081

RXRA (UniProt P19793)
active: [7] -0.359
inactive: [2] -0.121 | [5] 0.026 | [6] -0.061 | [8] 0.13 | [9] -0.093 | [10] 0.013

RHOU (UniProt Q7L0Q8)
Sequence of UniProt Q7L0Q8 (Q7L0Q8 whole entry, looked up): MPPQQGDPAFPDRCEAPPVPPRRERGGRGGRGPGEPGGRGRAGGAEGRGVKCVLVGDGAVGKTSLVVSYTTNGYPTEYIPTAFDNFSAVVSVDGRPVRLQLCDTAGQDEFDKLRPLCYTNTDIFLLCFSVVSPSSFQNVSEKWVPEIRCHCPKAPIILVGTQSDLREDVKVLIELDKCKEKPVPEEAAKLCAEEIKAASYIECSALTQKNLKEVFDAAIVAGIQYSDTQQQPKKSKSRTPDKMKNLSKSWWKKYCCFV
inactive: [1] -0.04 | [2] -0.059 | [4] -0.122 | [5] 0.008 | [6] -0.006 | [7] 0.173 | [8] 0.015 | [9] -0.027 | [10] 0.036

SCNM1 (UniProt Q9BWG6)
active: [5] 0.372
inactive: [2] 0.012 | [4] 0.122 | [6] 0.099 | [7] -0.033 | [8] -0.005 | [9] -0.092 | [10] -0.023

RPS6KA3 (UniProt P51812)
inactive: [1] 0.031 | [2] 0.005 | [3] -0.003 | [5] -0.026 | [6] 0.133 | [7] -0.014 | [8] 0.093 | [9] 0.078 | [10] 0.037

SEC16A isoform 3 (UniProt O15027)
inactive: [6] 0.231 | [9] 0.068

RDH11 (UniProt Q8TC12)
inactive: [1] 0.055 | [2] 0.088 | [4] -0.115 | [5] -0.13 | [6] 0.069 | [7] -0.213 | [8] 0.082 | [9] 0.021 | [10] 0.022

RMI2 (UniProt Q96E14)
inactive: [1] 0.239 | [4] -0.109 | [6] -0.007 | [9] -0.008 | [10] -0.01

SATB2 (UniProt Q9UPW6)
inactive: [1] 0.002 | [2] 0 | [4] 0.023 | [5] 0.007 | [6] 0.009 | [7] 0.074 | [8] 0.016 | [9] -0.026 | [10] 0.032

RNF17 (UniProt Q9BXT8)
inactive: [2] 0.022 | [3] 0.133 | [4] 0.099 | [5] 0.066 | [6] -0.035 | [7] 0.113 | [8] -0.421 | [9] 0.257 | [10] 0.046

RECQL4 (UniProt O94761)
inactive: [1] -0.019 | [3] 0.1 | [4] 0.054 | [6] 0.043 | [7] -0.254 | [8] -0.026 | [9] 0.043 | [10] -0.017

RFWD3 (UniProt Q6PCD5)
inactive: [1] -0.073 | [3] 0.004 | [4] -0.011 | [6] -0.062 | [7] -0.087 | [8] -0.055 | [9] -0.036 | [10] -0.017

RNPC3 (UniProt Q96LT9)
inactive: [2] -0.02 | [5] 0.019 | [6] -0.119 | [7] -0.009 | [8] -0.032 | [9] -0.022 | [10] -0.074

SEMA4G isoform 2 (UniProt Q9NTN9)
inactive: [1] 0.042 | [4] -0.059 | [7] -0.072 | [8] 0.04 | [9] -0.227 | [10] 0.004

SERAC1 (UniProt Q96JX3)
Sequence of UniProt Q96JX3 (Q96JX3 whole entry, looked up): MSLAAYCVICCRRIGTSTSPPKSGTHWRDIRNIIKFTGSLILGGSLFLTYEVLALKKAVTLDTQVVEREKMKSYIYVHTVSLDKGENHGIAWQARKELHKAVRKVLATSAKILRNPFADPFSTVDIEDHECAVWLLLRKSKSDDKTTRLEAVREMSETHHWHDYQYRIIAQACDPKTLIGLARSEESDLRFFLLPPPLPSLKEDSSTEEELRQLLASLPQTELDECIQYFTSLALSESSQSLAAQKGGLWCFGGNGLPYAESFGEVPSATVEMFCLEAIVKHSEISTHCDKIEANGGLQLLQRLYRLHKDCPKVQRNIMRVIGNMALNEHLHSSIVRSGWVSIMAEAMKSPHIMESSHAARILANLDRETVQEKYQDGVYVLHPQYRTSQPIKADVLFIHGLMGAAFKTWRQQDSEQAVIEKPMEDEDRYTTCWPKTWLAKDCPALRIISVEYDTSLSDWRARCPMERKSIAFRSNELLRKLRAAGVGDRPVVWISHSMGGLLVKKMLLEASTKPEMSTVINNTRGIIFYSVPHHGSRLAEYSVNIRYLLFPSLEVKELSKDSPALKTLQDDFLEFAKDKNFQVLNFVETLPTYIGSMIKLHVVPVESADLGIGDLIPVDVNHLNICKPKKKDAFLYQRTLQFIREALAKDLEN
inactive: [3] 0.142 | [4] 0.1 | [7] -0.061 | [8] 0.051 | [9] -0.096

ROBO2 isoform 3 (UniProt Q9HCK4)
Sequence of UniProt Q9HCK4 (Q9HCK4 whole entry, looked up): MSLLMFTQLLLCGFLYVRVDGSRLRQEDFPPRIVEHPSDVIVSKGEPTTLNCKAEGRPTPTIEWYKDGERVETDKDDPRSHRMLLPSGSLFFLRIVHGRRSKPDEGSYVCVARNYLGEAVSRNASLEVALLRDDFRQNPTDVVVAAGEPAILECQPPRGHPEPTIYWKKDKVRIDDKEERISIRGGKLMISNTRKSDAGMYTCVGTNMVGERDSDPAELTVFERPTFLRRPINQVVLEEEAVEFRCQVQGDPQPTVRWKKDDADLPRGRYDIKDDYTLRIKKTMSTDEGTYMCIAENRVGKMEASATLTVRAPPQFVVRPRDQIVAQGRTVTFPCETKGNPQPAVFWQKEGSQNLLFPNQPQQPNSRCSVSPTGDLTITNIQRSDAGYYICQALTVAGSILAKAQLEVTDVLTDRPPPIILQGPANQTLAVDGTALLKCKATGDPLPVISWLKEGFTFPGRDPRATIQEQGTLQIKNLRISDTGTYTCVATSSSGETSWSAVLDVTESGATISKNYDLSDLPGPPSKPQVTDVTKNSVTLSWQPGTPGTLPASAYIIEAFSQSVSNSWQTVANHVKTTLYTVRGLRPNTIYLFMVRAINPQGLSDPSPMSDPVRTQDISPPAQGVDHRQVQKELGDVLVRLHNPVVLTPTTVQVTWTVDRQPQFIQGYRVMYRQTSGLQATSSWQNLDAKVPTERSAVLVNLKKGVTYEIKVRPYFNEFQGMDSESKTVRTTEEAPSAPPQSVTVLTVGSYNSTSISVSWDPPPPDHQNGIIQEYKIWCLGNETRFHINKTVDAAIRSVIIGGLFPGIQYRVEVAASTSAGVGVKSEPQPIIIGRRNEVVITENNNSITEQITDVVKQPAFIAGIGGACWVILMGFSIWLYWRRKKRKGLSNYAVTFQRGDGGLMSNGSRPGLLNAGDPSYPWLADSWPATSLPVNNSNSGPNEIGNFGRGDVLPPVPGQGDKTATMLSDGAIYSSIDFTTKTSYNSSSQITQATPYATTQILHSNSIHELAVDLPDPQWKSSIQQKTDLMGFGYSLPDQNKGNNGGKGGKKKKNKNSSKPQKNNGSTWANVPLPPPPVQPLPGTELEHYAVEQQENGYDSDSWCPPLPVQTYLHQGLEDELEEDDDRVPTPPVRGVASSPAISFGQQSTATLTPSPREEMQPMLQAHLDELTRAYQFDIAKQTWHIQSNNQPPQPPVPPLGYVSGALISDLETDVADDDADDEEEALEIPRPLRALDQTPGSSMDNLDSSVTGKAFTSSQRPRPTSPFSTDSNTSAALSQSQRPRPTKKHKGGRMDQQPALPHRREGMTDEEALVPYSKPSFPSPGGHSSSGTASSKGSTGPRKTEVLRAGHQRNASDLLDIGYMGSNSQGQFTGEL
inactive: [2] 0.071 | [5] 0.045 | [10] -0.001
active: [6] 0.523

RAD17 (UniProt O75943)
Sequence of UniProt O75943 (O75943 whole entry, looked up): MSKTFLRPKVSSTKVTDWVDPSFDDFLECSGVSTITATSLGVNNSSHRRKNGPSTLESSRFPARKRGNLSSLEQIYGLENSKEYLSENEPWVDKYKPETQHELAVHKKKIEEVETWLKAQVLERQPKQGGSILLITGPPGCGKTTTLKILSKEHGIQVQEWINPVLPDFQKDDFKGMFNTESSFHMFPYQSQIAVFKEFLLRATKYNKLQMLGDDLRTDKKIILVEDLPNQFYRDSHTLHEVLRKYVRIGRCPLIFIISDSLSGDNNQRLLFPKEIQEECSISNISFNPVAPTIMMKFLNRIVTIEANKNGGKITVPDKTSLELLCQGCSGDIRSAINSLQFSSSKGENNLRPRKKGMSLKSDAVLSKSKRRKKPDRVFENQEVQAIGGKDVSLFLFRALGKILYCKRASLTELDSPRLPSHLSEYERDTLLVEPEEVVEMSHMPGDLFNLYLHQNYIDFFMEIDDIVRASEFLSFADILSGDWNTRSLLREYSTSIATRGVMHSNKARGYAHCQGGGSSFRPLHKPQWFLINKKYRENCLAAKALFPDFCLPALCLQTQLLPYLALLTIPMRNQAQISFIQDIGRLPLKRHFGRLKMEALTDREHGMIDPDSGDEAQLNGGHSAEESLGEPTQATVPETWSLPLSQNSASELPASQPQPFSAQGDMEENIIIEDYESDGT
inactive: [1] -0.091 | [3] 0.131 | [4] 0.017 | [6] 0.07 | [7] -0.214 | [8] -0.027 | [9] 0.042 | [10] -0.004

RNF170 (UniProt Q96K19)
inactive: [1] -0.08 | [2] 0.02 | [3] 0.189 | [5] -0.131 | [7] -0.015 | [8] 0.09 | [9] -0.201

RPS6KA5 (UniProt O75582)
inactive: [1] -0.048 | [2] -0.073 | [4] 0.059 | [5] -0.182 | [6] 0.005 | [7] -0.116 | [8] 0.087 | [9] -0.071 | [10] 0.185

RBM45 (UniProt Q8IUH3)
inactive: [2] 0.12 | [5] -0.207 | [7] 0.128 | [8] -0.015 | [10] 0.077

RYR1 (UniProt P21817)
inactive: [2] -0.038 | [3] 0.041 | [4] 0.07 | [5] -0.049 | [6] -0.053 | [7] 0.045 | [8] 0.03 | [9] 0.057 | [10] 0.091

RBM4 isoform 3 (UniProt Q9BWF3)
inactive: [10] 0.074

RNASEH2B, A0A1B0GUE7
inactive: [2] -0.061 | [5] -0.064

RNF24 isoform 2 (UniProt Q9Y225)
Sequence of UniProt Q9Y225 (Q9Y225 whole entry, looked up): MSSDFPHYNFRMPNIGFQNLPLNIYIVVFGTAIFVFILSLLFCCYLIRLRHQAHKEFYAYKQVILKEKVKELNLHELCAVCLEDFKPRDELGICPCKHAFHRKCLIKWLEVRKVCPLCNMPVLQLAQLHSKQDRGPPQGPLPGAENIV
inactive: [3] 0.122 | [7] 0.033 | [8] -0.084 | [10] 0.025

SELENOK (UniProt Q9Y6D0)
inactive: [1] -0.034 | [2] -0.004 | [3] -0.022 | [5] 0.062 | [7] -0.593 | [9] -0.021
active: [8] 0.529

RLIM (UniProt Q9NVW2)
inactive: [3] 0.065 | [10] -0.055

QSER1, A0A3B3IRW6
inactive: [1] -0.042 | [2] 0.045 | [4] -0.044 | [5] -0.028 | [6] 0.043 | [9] -0.036 | [10] -0.014

RAD54L (UniProt Q92698)
active: [7] -2.19
inactive: [2] -0.054 | [3] 0.012 | [5] 0.015 | [6] 0.005 | [8] 0.648 | [9] 0.095

RNASEH1 (UniProt O60930)
inactive: [7] -0.023 | [8] -0.002

SEC16A isoform 2 (UniProt O15027)
inactive: [6] -0.204

S100A6 (UniProt P06703)
inactive: [1] 0.036 | [2] 0.124 | [4] -0.027 | [5] 0.048 | [6] -0.094 | [7] 0.03 | [8] -0.139 | [10] -0.033
active: [9] 0.715

RALGAPB isoform 3 (UniProt Q86X10)
Sequence of UniProt Q86X10 (Q86X10 whole entry, looked up): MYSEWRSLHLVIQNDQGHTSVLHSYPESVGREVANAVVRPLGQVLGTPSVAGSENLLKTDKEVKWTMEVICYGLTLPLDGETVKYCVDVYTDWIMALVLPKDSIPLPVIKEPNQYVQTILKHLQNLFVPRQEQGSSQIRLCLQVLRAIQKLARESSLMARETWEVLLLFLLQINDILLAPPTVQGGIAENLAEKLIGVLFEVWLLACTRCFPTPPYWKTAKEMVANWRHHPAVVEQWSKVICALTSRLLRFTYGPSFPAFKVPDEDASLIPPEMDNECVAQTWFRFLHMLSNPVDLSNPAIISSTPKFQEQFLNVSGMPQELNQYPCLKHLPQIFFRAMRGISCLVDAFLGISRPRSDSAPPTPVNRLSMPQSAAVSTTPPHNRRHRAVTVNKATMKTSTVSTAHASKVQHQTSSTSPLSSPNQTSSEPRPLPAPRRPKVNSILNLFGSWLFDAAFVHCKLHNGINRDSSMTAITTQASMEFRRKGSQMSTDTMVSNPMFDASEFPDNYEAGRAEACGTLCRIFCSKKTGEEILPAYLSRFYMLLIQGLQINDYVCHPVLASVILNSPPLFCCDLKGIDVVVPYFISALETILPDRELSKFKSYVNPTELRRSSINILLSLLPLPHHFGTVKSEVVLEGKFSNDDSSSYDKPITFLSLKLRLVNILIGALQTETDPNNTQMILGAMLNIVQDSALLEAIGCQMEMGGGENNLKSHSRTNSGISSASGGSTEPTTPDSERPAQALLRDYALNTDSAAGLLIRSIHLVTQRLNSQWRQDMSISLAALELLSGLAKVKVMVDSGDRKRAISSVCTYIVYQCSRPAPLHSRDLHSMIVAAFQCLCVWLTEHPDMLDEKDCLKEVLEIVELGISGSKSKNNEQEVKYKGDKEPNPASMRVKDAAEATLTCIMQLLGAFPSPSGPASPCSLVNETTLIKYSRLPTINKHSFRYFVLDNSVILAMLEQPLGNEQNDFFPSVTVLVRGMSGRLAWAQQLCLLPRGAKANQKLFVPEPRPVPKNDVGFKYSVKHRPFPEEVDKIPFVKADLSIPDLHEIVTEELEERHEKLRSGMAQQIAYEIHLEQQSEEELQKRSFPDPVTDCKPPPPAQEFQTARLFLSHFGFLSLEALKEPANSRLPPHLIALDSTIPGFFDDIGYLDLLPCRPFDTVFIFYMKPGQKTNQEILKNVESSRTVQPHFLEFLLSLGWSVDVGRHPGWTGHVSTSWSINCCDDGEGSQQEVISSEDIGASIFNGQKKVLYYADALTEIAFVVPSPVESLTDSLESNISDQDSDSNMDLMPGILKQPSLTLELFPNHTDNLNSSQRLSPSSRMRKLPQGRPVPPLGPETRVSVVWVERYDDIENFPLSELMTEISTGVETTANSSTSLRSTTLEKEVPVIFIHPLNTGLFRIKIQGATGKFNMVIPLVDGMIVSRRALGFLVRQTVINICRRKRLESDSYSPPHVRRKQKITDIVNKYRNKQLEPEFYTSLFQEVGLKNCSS
inactive: [3] -0.005 | [4] -0.076 | [7] -0.139 | [8] 0.004 | [9] -0.343

RNF2 (UniProt Q99496)
inactive: [1] -0.03 | [4] -0.03 | [6] 0.061 | [9] -0.004 | [10] -0.002
active: [7] 0.557 | [8] -0.399
